Experimental data as given in PubChem BioAssay (Tox21).
Calls of active or inactive are those of the source. Unless noted, calls follow the shape of the dose curve; as a rule, active = well fitted curve in the direction sought with a large enough effect in the repeat runs; inconclusive = weak or mixed curves; inactive = no such curve, though single readings can be large; an effect the other way counts as inactive or inconclusive.

Tests used:
[1] = qHTS assay to identify small molecule antagonists of the thyroid receptor (TR) signaling pathway - cell viability counter screen (AID 743064); also: nearly all actives have a fitted effect of over 50% in size; also: potency is read from the fitted curve at half-maximal effect
Summary of the method: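 GH3.TRE-Luc cells, 4 h pre-plating; cpd + T3 1 nM final; 37 °C 23.5 h; CellTiter-Fluor 30 min; fluorescence read.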

[2] = qHTS assay to identify small molecule antagonists of the thyroid receptor (TR) signaling pathway (AID 743065); also: nearly all actives have a fitted effect of over 55% in size; also: potency is read from the fitted curve at half-maximal effect
Summary of the method: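 GH3.TRE-Luc rat pituitary cells carrying two TR response elements driving luciferase were plated for 4 h, given compound plus 1 nM T3 (final), and incubated 23.5 h at 37 C. ONE-Glo luminescence measured reporter inhibition; CellTiter-Fluor fluorescence tracked cytotoxicity.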

[3] = target: Estrogen receptor (Homo sapiens) (UniProt P03372); test: qHTS assay to identify small molecule antagonists of the estrogen receptor alpha (ER-alpha) signaling pathway (AID 743069; active = well fitted curve in the direction sought with a large enough effect in the signal ratio in the repeat runs, not every such curve was filed as active; inconclusive = weak or mixed curves, or effect the other way; inactive = no such curve, though single readings can be large or run the other way; the % refers to the signal ratio; also: potency is read from the fitted curve at half-maximal effect)
Summary of the method: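 Estradiol-stimulated ER-alpha-UAS-bla HEK293 cells, 18 hr compound exposure at 37C. LiveBLAzer B/G substrate, 2 hr RT, fluorescence read.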

[4] = qHTS assay to identify small molecule antagonists of the estrogen receptor alpha (ER-alpha) signaling pathway - cell viability counter screen (AID 743074; calls by dose curve;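 also: HEK293 cells carrying ER-alpha-UAS-bla reporter stimulated with 17beta-estradiol; nearly all actives have a fitted effect of over 45% in size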; also: potency is read from the fitted curve at half-maximal effect)
[5] = target: Estrogen receptor (Homo sapiens) (UniProt P03372); test: qHTS assay to identify small molecule agonists of the estrogen receptor alpha (ER-alpha) signaling pathway (AID 743075; calls by dose curve;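 also: HEK293 GripTite cells with ER-alpha and UAS-driven beta-lactamase reporter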; also: potency is read from the fitted curve at half-maximal effect)
[6] = qHTS assay to identify small molecule antagonists of the estrogen receptor alpha (ER-alpha) signaling pathway using the BG1 cell line (AID 743080; calls by dose curve;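 also: BG1 cells stimulated with 17beta-estradiol alongside compound; nearly all actives have a fitted effect of over 25% in size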; also: potency is read from the fitted curve at half-maximal effect)
Summary of the method: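 Luminescence from a 4×ERE-luciferase reporter in BG1-Luc-4E2 cells served as read-out. Cells, pre-cultured 5 days in stripped-serum phenol-red-free medium, were exposed to compound with 17beta-estradiol co-stimulation for 21.5 h at 37 C.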

[7] = qHTS assay to identify small molecule antagonists of the estrogen receptor alpha (ER-alpha) signaling pathway using the BG1 cell line - cell viability counter screen (AID 743081);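 also: compound given together with 17beta-estradiol as the ER stimulus; nearly all actives have a fitted effect of over 45% in size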; also: potency is read from the fitted curve at half-maximal effect
[8] = target: Peroxisome proliferator-activated receptor gamma (Homo sapiens) (UniProt P37231); test: qHTS assay to identify small molecule agonists of the peroxisome proliferator-activated receptor gamma (PPARg) signaling pathway (AID 743094; active = well fitted activation curve with a large enough effect in the signal ratio in the repeat runs, not every such curve was filed as active; inconclusive = weak or mixed curves, or effect the other way; inactive = no such curve, though single readings can be large or run the other way; the % refers to the signal ratio)
Summary of the method: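 Quantitative HTS agonist mode: stable HEK293H line with UAS-beta-lactamase reporter under PPARg control, 17 h compound exposure at 37C, fluorescence after 1 h FRET substrate loading at room temperature.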

[9] = qHTS assay to identify small molecule antagonists of the peroxisome proliferator-activated receptor gamma (PPARg) signaling pathway - cell viability counter screen (AID 743194); also: nearly all actives have a fitted effect of over 55% in size; also: potency is read from the fitted curve at half-maximal effect
Summary of the method: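 PPARg-UAS-bla HEK293H cells were plated, rested 5 h at 37 C, then treated with compounds plus rosiglitazone (50 nM final) for 17 h at 37 C; viability was then read by CellTiter-Glo luminescence after 30 min at room temperature.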

[10] = qHTS assay for small molecule agonists of the antioxidant response element (ARE) signaling pathway - cell viability counter screen (AID 743203; calls by dose curve; also: nearly all actives have a fitted effect of over 55% in size; also: potency is read from the fitted curve at half-maximal effect)
Summary of the method: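 Seeded at 2,000 cells/well, ARE-bla HepG2 cells were incubated 5 hrs before compound addition. After 16 hrs of treatment at 37C with 5% CO2, CellTiter-Glo reagent was added and luminescence read 30 min later.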

[11] = system: thyroid hormone receptor (rat, GH3 cells); test: qHTS assay to identify small molecule agonists of the thyroid receptor (TR) signaling pathway (AID 743066; calls by dose curve)
Aromatase (Homo sapiens) = Aromatase (Homo sapiens) (UniProt P11511); test: qHTS assay to identify aromatase inhibitors (AID 743083); also: nearly all actives have a fitted effect of over 55% in size; also: potency is read from the fitted curve at half-maximal effect
[12] = qHTS assay to identify aromatase inhibitors - cell viability counter screen (AID 743084); also: potency is read from the fitted curve at half-maximal effect
[13] = target: Aryl hydrocarbon receptor (Homo sapiens) (UniProt P35869); test: qHTS assay to identify small molecule that activate the aryl hydrocarbon receptor (AhR) signaling pathway (AID 743085); also: nearly all actives have a fitted effect of over 15% in size; also: potency is read from the fitted curve at half-maximal effect;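 as to activation: HG2L7.5c1 human HepG2 liver cells with stably integrated DRE-driven firefly reporter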
Summary of the method: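 Luminescence read-out: ONE-Glo reagent, 30 min at room temperature, in HG2L7.5c1 HepG2 reporter cells treated 24 h at 37C. Viability was measured beforehand by CellTiter-Fluor fluorescence after 30 min at 37C.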

[14] = qHTS assay to identify small molecule that activate the aryl hydrocarbon receptor (AhR) signaling pathway - cell viability counter screen (AID 743086); also: nearly all actives have a fitted effect of over 45% in size; also: potency is read from the fitted curve at half-maximal effect
Summary of the method: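 HepG2-AhR-luc (HG2L7.5c1) cells, 4000/well, were preincubated 5 h at 37C, exposed to compound in qHTS format for 24 hr at 37C, then given CellTiter-Fluor for 30 min; viability was read as fluorescence in the reporter wells.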

[15] = qHTS assay for small molecule agonists of the antioxidant response element (ARE) signaling pathway (AID 743202; active = well fitted activation curve with a large enough effect in the signal ratio in the repeat runs, not every such curve was filed as active; inconclusive = weak or mixed curves, or effect the other way; inactive = no such curve, though single readings can be large or run the other way; the % refers to the signal ratio; also: potency is read from the fitted curve at half-maximal effect)
Summary of the method: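 Compounds delivered in DMSO to ARE-bla HepG2 cells (2,000 cells/well, pre-incubated 5 h) and left 16 h at 37 C. LiveBLAzer B/G FRET substrate then added for 2 h at RT before fluorescence reading.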

[16] = qHTS assay for small molecule activators of the heat shock response signaling pathway - cell viability counter screen (AID 743209); also: nearly all actives have a fitted effect of over 50% in size
Summary of the method: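 First, HSE-bla HeLa cells were seeded at 1500 cells/well and kept overnight at 37 C. Next, compounds were pinned in and incubated 5 h. After the FRET substrate step, CellTiter-Glo was added and luminescence read 30 min later.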

[17] = qHTS assay for small molecule activators of the heat shock response signaling pathway (AID 743210; active = well fitted activation curve with a large enough effect in the signal ratio in the repeat runs, with a control signal flat, not every such curve was filed as active; inconclusive = weak or mixed curves; the % refers to the signal ratio;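 also: HeLa cells with beta-lactamase reporter driven by heat shock elements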)
Summary of the method: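 Reporter gene assay: HeLa cells stably bearing an HSE-bla construct, compound treatment 5 h at 37 C, LiveBLAzer substrate 2.5 h at RT, fluorescence intensity.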

[18] = target: Peroxisome proliferator-activated receptor gamma (Homo sapiens) (UniProt P37231); test: qHTS assay to identify small molecule antagonists of the peroxisome proliferator-activated receptor gamma (PPARg) signaling pathway (AID 743191; calls by dose curve; also: nearly all actives have a fitted effect of over 30% in size; also: potency is read from the fitted curve at half-maximal effect)
Summary of the method: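 GeneBLAzer PPARg UAS-bla HEK293H cells carrying a UAS-driven beta-lactamase reporter were plated at 3000 cells/well, preincubated 5 h at 37C, then given compound for 17 h at 37C; LiveBLAzer B/G FRET substrate was read after 1 h at room temperature.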

[19] = target: Estrogen receptor (Homo sapiens) (UniProt P03372); test: qHTS assay to identify small molecule agonists of the estrogen receptor alpha (ER-alpha) signaling pathway using the BG1 cell line (AID 743079); details: BG1Luc4E2 cells, ERE-luciferase agonist, 22 h; activation: at 70.3 µM (top of the series); also: nearly all actives have a fitted effect of over 20% in size; also: potency is read from the fitted curve at half-maximal effect

Measured: Potency

Aromatase (Homo sapiens), sequence (P11511 whole entry, looked up): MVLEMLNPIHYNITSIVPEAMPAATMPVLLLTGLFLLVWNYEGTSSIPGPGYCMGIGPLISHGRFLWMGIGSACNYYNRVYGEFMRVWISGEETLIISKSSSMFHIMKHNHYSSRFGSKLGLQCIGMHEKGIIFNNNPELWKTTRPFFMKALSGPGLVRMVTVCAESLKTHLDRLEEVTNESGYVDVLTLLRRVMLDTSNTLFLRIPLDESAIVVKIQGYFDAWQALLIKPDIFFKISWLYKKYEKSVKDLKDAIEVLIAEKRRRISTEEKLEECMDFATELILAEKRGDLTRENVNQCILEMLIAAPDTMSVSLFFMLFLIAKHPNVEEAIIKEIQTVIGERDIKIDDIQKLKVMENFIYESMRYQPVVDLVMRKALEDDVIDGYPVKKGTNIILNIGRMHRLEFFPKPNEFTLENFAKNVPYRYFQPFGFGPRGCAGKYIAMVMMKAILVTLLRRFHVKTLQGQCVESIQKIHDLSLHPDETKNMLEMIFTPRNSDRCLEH
Aryl hydrocarbon receptor (Homo sapiens), sequence (P35869 whole entry, looked up): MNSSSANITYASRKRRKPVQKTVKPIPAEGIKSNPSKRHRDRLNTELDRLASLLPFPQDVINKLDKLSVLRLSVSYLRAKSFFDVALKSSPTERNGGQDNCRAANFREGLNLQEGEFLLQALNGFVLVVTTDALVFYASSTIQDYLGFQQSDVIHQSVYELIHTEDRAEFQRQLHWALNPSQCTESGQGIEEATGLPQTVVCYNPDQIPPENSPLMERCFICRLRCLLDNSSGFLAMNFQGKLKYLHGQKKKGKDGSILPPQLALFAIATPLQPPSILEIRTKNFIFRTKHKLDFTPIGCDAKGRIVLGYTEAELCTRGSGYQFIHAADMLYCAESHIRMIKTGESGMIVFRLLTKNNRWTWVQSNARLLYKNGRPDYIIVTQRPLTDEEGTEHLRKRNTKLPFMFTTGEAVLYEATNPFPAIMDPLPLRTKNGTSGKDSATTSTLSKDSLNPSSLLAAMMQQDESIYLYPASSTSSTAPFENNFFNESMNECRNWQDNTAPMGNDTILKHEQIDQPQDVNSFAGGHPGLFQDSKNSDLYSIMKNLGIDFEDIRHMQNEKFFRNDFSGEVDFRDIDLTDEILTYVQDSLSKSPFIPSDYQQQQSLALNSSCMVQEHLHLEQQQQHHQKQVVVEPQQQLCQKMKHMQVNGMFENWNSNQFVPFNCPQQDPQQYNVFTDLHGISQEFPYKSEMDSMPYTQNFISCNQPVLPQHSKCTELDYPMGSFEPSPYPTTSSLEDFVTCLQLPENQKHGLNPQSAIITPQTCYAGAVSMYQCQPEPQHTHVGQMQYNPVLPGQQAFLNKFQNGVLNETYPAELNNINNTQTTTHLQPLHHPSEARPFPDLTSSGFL
Estrogen receptor (Homo sapiens), sequence (P03372 whole entry, looked up): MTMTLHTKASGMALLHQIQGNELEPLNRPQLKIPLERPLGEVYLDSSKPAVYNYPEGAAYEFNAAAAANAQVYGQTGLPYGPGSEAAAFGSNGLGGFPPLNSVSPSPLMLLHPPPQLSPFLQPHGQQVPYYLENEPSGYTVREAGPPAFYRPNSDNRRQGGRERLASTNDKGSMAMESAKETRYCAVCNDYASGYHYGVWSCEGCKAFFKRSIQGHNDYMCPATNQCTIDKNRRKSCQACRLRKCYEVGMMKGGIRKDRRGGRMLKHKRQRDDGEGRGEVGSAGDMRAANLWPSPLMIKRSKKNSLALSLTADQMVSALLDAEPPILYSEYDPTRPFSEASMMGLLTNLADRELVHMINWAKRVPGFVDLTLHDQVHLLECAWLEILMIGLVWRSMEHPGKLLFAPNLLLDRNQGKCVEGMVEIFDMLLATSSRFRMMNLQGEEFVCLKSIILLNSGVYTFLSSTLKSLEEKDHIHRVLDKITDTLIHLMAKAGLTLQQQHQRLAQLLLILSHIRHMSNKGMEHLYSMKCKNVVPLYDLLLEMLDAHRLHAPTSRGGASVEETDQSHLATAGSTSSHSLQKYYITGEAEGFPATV
Peroxisome proliferator-activated receptor gamma (Homo sapiens), sequence (P37231 whole entry, looked up): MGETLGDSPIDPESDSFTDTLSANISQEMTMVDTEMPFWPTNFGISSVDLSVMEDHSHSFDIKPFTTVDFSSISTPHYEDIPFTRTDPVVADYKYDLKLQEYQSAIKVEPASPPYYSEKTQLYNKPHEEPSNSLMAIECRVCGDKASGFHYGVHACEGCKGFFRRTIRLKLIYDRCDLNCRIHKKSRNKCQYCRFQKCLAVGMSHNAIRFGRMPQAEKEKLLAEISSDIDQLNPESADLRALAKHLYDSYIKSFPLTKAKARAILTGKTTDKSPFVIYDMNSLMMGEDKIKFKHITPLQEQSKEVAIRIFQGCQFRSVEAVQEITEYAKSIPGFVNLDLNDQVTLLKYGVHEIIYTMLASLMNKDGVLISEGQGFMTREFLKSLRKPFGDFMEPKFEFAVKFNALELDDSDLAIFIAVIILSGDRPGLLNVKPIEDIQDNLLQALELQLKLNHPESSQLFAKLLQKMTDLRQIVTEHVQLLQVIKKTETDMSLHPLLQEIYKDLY

CC(=O)N/N=C/c1ccc([N+](=O)[O-])o1
active: [1] 18.8 µM | [2] 16.8 µM
inactive: [3] | [4] | [5] | [6] | [7] | [8] | [9] | [10]

CC1=C(Br)C(=O)C(Br)=C/C1=C(/c1ccccc1S(=O)(=O)O)c1cc(Br)c(O)c(Br)c1C
active: [1] 46.6 µM | [2] 18.6 µM | [7] 37 µM | Aromatase (Homo sapiens) 18.6 µM | [12] 23.4 µM | [14] 18.6 µM
inactive: [11] | [13] | [8] | [9] | [15] | [10] | [16] | [17]

C=C(C)[C@@H]1CCC2=CCC[C@@H](C)[C@]2(C)C1
inactive: [1] | [11] | [3] | [4] | [5] | [6] | [7] | [12] | [13] | [14] | [8] | [18] | [10]

COc1cc(Nc2c(C#N)cnc3cc(OCCCN4CCN(C)CC4)c(OC)cc23)c(Cl)cc1Cl
active: [1] 11.9 µM | [2] 9.44 µM | [4] 26.8 µM | Aromatase (Homo sapiens) 26.6 µM | [14] 13.3 µM | [9] 21.1 µM | [10] 18.8 µM
inactive: [13] | [16]

O=[N+]([O-])c1ccc(O/N=C/c2cc(Br)c(O)c(Br)c2)c([N+](=O)[O-])c1
active: [1] 10.8 µM | [2] 9.64 µM | [18] 19.4 µM | [15] 8.59 µM
inactive: [11] | Aromatase (Homo sapiens) | [12] | [14] | [8] | [16]

Cc1cc(=O)c2c(O)c3c(O)cc(=O)c4c3c3c(cc(O)c1c23)C(C)(C)C=4O
inactive: [12] | [14]
active: [1] 0.841 µM | [2] 0.596 µM

O=C1Cc2ccccc2N1c1c(Cl)cccc1Cl
inactive: [1] | [11] | [4] | [7] | Aromatase (Homo sapiens) | [12] | [13] | [8] | [9] | [10] | [16] | [17]
active: [5] 43.6 µM [inconclusive] | [19] 10.9 µM | [6] 68.6 µM

CCCCCCCC/C=C\CCCCCCCCO
inactive: [1] | [2] | [11] | [7] | Aromatase (Homo sapiens) | [12] | [13] | [14] | [8] | [18] | [9] | [15] | [10] | [16] | [17]

Cc1cccc(O)c1N
active: [13] 27.6 µM
inactive: [1] | [11] | [4] | [7] | Aromatase (Homo sapiens) | [12] | [14] | [9] | [10] | [16] | [17]

CC1(CN2CCC(n3c(=O)[nH]c4ccccc43)CC2)OCc2ccccc2-n2cccc21 (configuration not stated)
active: [1] 29.8 µM | [2] 26.6 µM | [6] 29.8 µM | [10] 33.5 µM
inactive: [4] | [5] | [7] | [12] | [13] | [14] | [16] | [17]

CCC(C)COC(=O)CC(C)C (configuration not stated)
inactive: [1] | [11] | [3] | [4] | [5] | [19] | [6] | [7] | Aromatase (Homo sapiens) | [12] | [13] | [14] | [18] | [10] | [16] | [17]

CCC1CO1 (configuration not stated)
inactive: [1] | [2] | [11] | [7] | Aromatase (Homo sapiens) | [12] | [13] | [14] | [8] | [15] | [10] | [16] | [17]

COC(=O)C1=C(C)NC(C)=C(C(=O)O[C@@H]2CCCN(Cc3ccccc3)C2)[C@@H]1c1cccc([N+](=O)[O-])c1
inactive: [4] | [5] | [19] | [6] | [12] | [9] | [16] | [17]
active: [1] 26.6 µM | [2] 11.9 µM | [3] 26.8 µM [inhibitor] | Aromatase (Homo sapiens) 29.8 µM

C[C@@]12CCC[C@H]1[C@@H]1CC[C@H]3C[C@@H](O)CC[C@]3(C)[C@H]1CC2
inactive: [1] | [2] | [11] | [7] | [15] | [10] | [16]

CN1CCCC(CC2c3ccccc3Sc3ccccc32)C1 (configuration not stated)
inactive: [3] | [4] | [5] | [19] | [6] | [7] | Aromatase (Homo sapiens) | [12] | [13] | [16] | [17]
active: [1] 9.02 µM | [2] 7.17 µM | [18] 10.6 µM

CC(C)Nc1cccnc1N1CCN(C(=O)c2cc3cc(NS(C)(=O)=O)ccc3[nH]2)CC1
inactive: [1] | [11] | [3] | [4] | [5] | [19] | [6] | [7] | Aromatase (Homo sapiens) | [12] | [13] | [14] | [8] | [18] | [9] | [10] | [16] | [17]

C[C@@H]1CN(CCCn2c3ccccc3c3ccccc32)C[C@H](C)N1
active: [1] 10.6 µM | [2] 8.41 µM | [13] 26.6 µM | [9] 23.7 µM | [10] 26.6 µM
inactive: [7] | [12] | [16]

CN1CCCC(n2nc(Cc3ccc(Cl)cc3)c3ccccc3c2=O)CC1 (configuration not stated)
active: [1] 21.1 µM | [2] 21.1 µM | [10] 29.8 µM
inactive: [3] | [4] | [5] | [19] | [6] | Aromatase (Homo sapiens) | [12] | [13] | [14] | [8] | [16] | [17]
